HCV inhibitor: blocks hepatitis C virus; Potency, µM (titrated, usually from 41.8 µM), inactives show at the highest dose activity change, negative = inhibition, usual class: inhibitors; 340,000 compounds, 3.4% hits; AID 651820; Huh7.5.1 HCVcc-Cre infection, luciferase reporter, 44 h; further: potency means the concentration at half of the fitted maximal effect
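Reporter virus HCVcc-Cre (~0.5 moi) infects cells exposed to compound; seeding density 1,000 cells/well with 4 h settling beforehand. Luminescence, 15 sec read, taken 44 h post-infection following a 15 min RT substrate incubation.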
MARV entry inh: blocks Marburg virus binding to or entry into cells; Potency, µM (doses to about 37.8 µM), for inactives: at the top dose activity change, negative = inhibition, actives largely listed as inhibitors; Marburg virus pseudotyped entry inhibition, cell reporter; 300,000 compounds, 1.8% hits; calls by dose curve; tested in HEK293 cells; further: potency means the concentration at half of the fitted maximal effect
HCMV inh: blocks human cytomegalovirus replication; 410,000 compounds, 4.5% hits; activity change, negative = inhibition, % at 57.5 µM; HFF cells, HCMV-luciferase reporter, 72 h; active compounds read low; AID 1259415; in the data active means activity change below about -60%; inconclusive means no clear call, values can overlap the other calls; inactive means above about -39%
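Inhibition of viral replication was scored as loss of reporter luminescence in HFFs infected with HCMV-luciferase (MOI 1 PFU/cell) for 72 h; compounds tested at 2 doses, normalized to buffer and Salinomycin controls.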
Pf growth 48h: P. falciparum growth inhibition at 48 hours (one generation). Potency, µM (series often up to 28.7 µM), inactives show top-dose activity change, negative = inhibition, hits mostly inhibitors. AID 504832. P. falciparum luciferase growth in erythrocytes, 48 h. 310,000 compounds, 5.9% hits; further: potency means the concentration at half of the fitted maximal effect
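Growth was read as firefly luciferase luminescence after a 48 h, 37 C, 5% CO2 exposure of compounds to reporter-bearing P. falciparum cultures (0.1% parasitemia, 2% hematocrit final) in Albumax-supplemented RPMI 1640.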
Pf growth 96h: P. falciparum growth inhibition at 96 hours | 320,000 compounds, 6.9% hits | AID 504834 | Potency, µM (highest dose often 28.7 µM), inactives show at the top dose activity change, negative = inhibition, most hits filed as inhibitors | P. falciparum luciferase reporter growth, 96 h; further: potency means the concentration at half of the fitted maximal effect
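P. falciparum expressing integrated firefly luciferase grown in erythrocytes (2% hematocrit, 0.05% parasitemia final) with compounds for 96 hours at 37 C, 5% CO2. Growth inhibition read as loss of luminescence after adding luciferase detection reagent.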
LASV entry inh: blocks Lassa virus binding to or entry into cells | Lassa virus pseudotype entry inhibition, cell reporter | Potency, µM (titrated, usually from 37.9 µM), inactives show at the highest dose activity change, negative = inhibition, hits mostly inhibitors | 300,000 compounds, 1.2% hits; calls by dose curve; tested in HEK293 cells; further: potency means the concentration at half of the fitted maximal effect; nearly all actives have a fitted effect of over 50% in size
* = called active by the depositor; ? = inconclusive; / = no result given; ! = not confirmed by another sample; [ ] = remark or other dose. Compounds with a hit are over-represented: about 14% of the library has one in this group of screens. Unless noted, the call rests on the fitted dose curve; in most records, active means well fitted inhibition curve with a large enough effect; inconclusive means small, poorly fitted or top-dose-only effect, or another doubt; inactive means no such curve, though single readings can be large or run the other way. On the % scale 0 is the no-effect control and ±100 the full control effect.

SMILES | HCV inhibitor | MARV entry inh | HCMV inh | Pf growth 48h | Pf growth 96h | LASV entry inh
Cc1ccc(S(=O)(=O)N2CCN(Cc3cc(C(C)C)ccc3O)CC2)cc1 | -10% | ? | -18 | 10µM* | 10µM* | ?
O=C(Nc1ccccc1-c1ccccc1NC(=O)c1ccco1)c1ccco1 | -19% | -11% | -18 | 10µM* | ? | -16%
Cc1ccc2[nH]c3c(NCc4ccccc4)ncnc3c2c1 | 7.9µM* | / | ? | ? | ? | /
CC(=O)NCCNc1nc2cc(-c3cccc(C(F)(F)F)c3)sc2c(=O)n1C | / | / | 8 | / | / | /
CN(CC(=O)Nc1ccc2c(c1)OCCO2)S(=O)(=O)c1ccc(Br)s1 | 0% | 6%[46.1 µM] | 20 | / | 13µM* | 8%
COc1ccc(C(=O)CCC(=O)N2CCN(c3cc(C)ccc3C)CC2)cc1 | 10µM* | / | ? | 10% | 27% | /
O=C(NCCCCc1ccccc1)c1ccc(Br)cc1 | 3% | / | 64 | 0% | ? | /
Cc1ccc(NC(=O)C2CCCN(S(=O)(=O)c3cccc4nsnc34)C2)cc1C (stereo not drawn) | / | -20%[46.1 µM] | -12 | / | / | 10%[46.1 µM]
CCCCN(C)CCNC(=O)C1CCN(c2nc3ccc(CC)cc3s2)CC1 | / | ? | -98* | / | / | 26%[46.1 µM]
Cc1nc(C)c(-c2csc(Nc3ccc(Cl)cn3)n2)s1 | / | / | -26 | / | / | /
Cc1cccc(S(=O)(=O)c2c(N)n(/N=C/c3cccnc3)c3nc4ccccc4nc23)c1 | ? | ? | ? | -20% | / | -27%
CN1CCN(c2ccc(NC(=S)NC(=O)c3cccc4ccccc34)cc2)CC1 | 11µM* | / | 0 | ? | 0% | /
Cc1ccc(S(=O)(=O)c2cn(Cc3ccccc3)c3cc(N4CCOCC4)c(F)cc3c2=O)cc1 | / | / | -4 | / | / | ?
NC(=O)c1ccc(NC(=O)CN2CCN(c3ccc(Cl)cc3)CC2)cc1 | -4% | / | -14 | 7% | 12µM* | /
CN(CC(=O)NC1CCCc2ccccc21)S(=O)(=O)c1cccs1 (stereo not drawn) | -28% | ? | -74* | -11% | ? | 8%
CCCCN(CCCC)CC1OCc2ccccc2CO1 | 11% | ? | 0 | 8% | 101% | ?
CC(=O)N1CCc2c(sc3c2c(=O)n(CCc2ccccc2)c(=O)n3Cc2ccccc2C)C1 | / | ? | -40 | / | / | /
Clc1ccc(CSc2nnc(NC3=NCCCCC3)s2)cc1 | ? | -28% | -67* | / | 11% | -12%
CC(=O)N1c2ccc(C)cc2Sc2c1ccc1ccccc21 | -10% | ? | -61* | / | / | ?
CCc1cc(C(=O)N2CCCC(C(=O)c3ccc(C(F)(F)F)cc3)C2)n(C)n1 (stereo not drawn) | ? | / | -10 | 41% | -6% | /
CCCCN(CC)C(=O)CCn1c(=O)c2cccn2c2cccnc21 | / | / | ? | / | / | -16%[46.1 µM]
COc1cccc(NC(=O)Cn2cc(C#N)c3ccccc32)c1 | -25% | 5% | ? | 15µM* | 67% | 7%
Cc1cc(C)c(NC(=O)CSc2nnc(CNC(=O)c3ccco3)o2)c(C)c1 | 6% | ? | -33 | -20% | 9.3µM* | -3%[46.1 µM]
COc1ccc(S(=O)(=O)Cc2ccc(C(=O)N3CCN(c4cc(Cl)ccc4C)CC3)o2)cc1 | 8% | / | 30 | / | 13µM* | /
COc1ccc(CCN(C)CCc2ccc(OC)c(OC)c2)cc1OC | -21% | 5µM*! | -7 | / | / | -22%
SMILES | HCV inhibitor | MARV entry inh | HCMV inh | Pf growth 48h | Pf growth 96h | LASV entry inh
Cc1cccn2c(=O)c(C(=O)N3CCN(c4ccccc4)CC3)cnc12 | / | / | 20 | / | / | -6%[46.1 µM]
CCN(CC)CC#CCC(O)(c1ccccc1)c1ccccc1 | ? | ? | -2 | ? | 19% | -28%
COc1ccc(Nc2nc(N)c(C(=O)c3ccc(OC)cc3)s2)cc1 | ? | ? | 1 | ? | 233% | ?
COc1cccc(Nc2nc(CN3CCOCC3)nc3sc4c(c23)CCCC4)c1 | -9% | 10% | -12 | 15µM* | ? | -27%
CCCOc1ccc(C(C)=O)cc1CSCCC#N | -10% | -1% | -14 | -28% | ? | -13%
COC1=CC(=O)C=C(OC)C1(O)CC(C)=O | -20% | / | -19 | / | / | /
Cc1ccc(-n2c(SCC(=O)NCCN3C(=O)CSC3=O)nnc2-c2ccccc2)cc1 | 1% | 3% | ? | -11% | 15µM* | -5%
COc1ccc(CN(C)C(=O)CCc2ccc(S(=O)(=O)N3CCCCCC3)cc2)c(OC)c1 | ? | / | -13 | 13µM* | ? | /
Cc1sc2ncnc(NCCc3ccc(S(N)(=O)=O)cc3)c2c1C | 1µM* | ? | -76* | / | ? | ?
COc1ccc(C2=C[C@H](c3cccc(OC)c3)n3nnnc3N2)cc1 | / | -14%[46.1 µM] | / | / | / | /
COc1ccc(Cl)cc1S(=O)(=O)N1CCC(C(=O)NC2CC2)CC1 | 10% | -5% | / | ? | 8.3µM* | -1%
CCOc1ccc(S(=O)(=O)n2cc(F)c(=O)[nH]c2=O)cc1[N+](=O)[O-] | 8% | / | 43 | -16% | ? | /
O=C(N/N=C/c1cn(-c2ccccc2)nc1-c1cccnc1)c1ccc(F)cc1 | ? | / | -28 | ? | ? | /
COc1ccc2nc(/N=C(\N)NC(=O)N3c4ccccc4Sc4ccccc43)nc(C)c2c1 | -27% | 0% | ? | ? | ? | 13%
O=S(=O)(c1ccc(NC(=S)N/N=C/c2c3ccccc3cc3ccccc23)cc1)N1CCOCC1 | 2.8µM* | / | -95* | 3.3µM* | ? | /
CC(CNC(=O)CCCn1c(=O)c2cccn2c2ccc(F)cc21)c1ccccc1 (stereo not drawn) | / | / | -14 | / | / | -16%[46.1 µM]
C=CCNc1nc(C(F)(F)F)nc2c1nnn2Cc1ccccc1Cl | 1% | / | 24 | -1% | ? | /
Cc1nc2n(c(=O)c1CCN1CCC(c3noc4cc(F)ccc34)CC1)CCCC2O (stereo not drawn) | / | -18% | -16 | / | / | 0%
COc1ccc([N+](=O)[O-])cc1N(CC(O)CN(C)C)S(=O)(=O)c1ccc(C)cc1 (stereo not drawn) | ? | -32% | -22 | -20% | 17% | ?
COc1ccc2c(c1)CCN=C2Cc1ccc(OC)c(OC)c1 | ? | ? | 29 | ? | 13µM* | 0%
O=C(O)c1ccc(S(=O)(=O)NC2CCCCCC2)cc1 | 7% | / | -1 | 12% | 12µM* | /
c1ccc(Cn2c(-c3ccco3)nc3nc4ccccc4nc32)cc1 | ? | ? | 110 | -34% | 13% | ?
O=S(=O)(c1ccccc1F)N1CCN(CCOc2ccccc2)CC1 | ? | / | -10 | -7% | ? | /
COc1ccc(C2/C=C\CN(S(=O)(=O)c3ccc(C)cc3)[C@H](Cc3ccccc3)C(=O)N2Cc2ccc(F)cc2)cc1 (stereo partly drawn) | ? | / | / | 4.1µM* | 8.3µM* | /

High-throughput results from PubChem BioAssay.
